Bioassay records from PubChem BioAssay.
TROY NFkB inh – inhibitors of TROY-dependent NF-kB signaling; Q293 LMP1-TROYcd NF-kB luciferase reporter, 4 h; inhibition, % at 10 µM; hit rate 0.98% among 360,000;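 active = compounds whose plate-normalised and pattern-corrected inhibition of the luciferase reporter signal at the single screening dose is 50% or more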
KKLEB cytotox – counter-screen for CF NF-kB inhibitors: cytotoxicity; KKLEB CF airway cells viability, ATPlite luminescence, overnight; active compounds read low; cells stimulated with P. aeruginosa culture filtrate; activity change (cytotoxicity), % at 5 µM; hit rate 0.36% among 360,000;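 active = corrected activity change at or below -50% at 5 µM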
CF NFkB block – inhibitors of cystic fibrosis induced NF-kB; KKLEB NF-kB-GFP reporter, PAF-induced, GFP fluorescence overnight; inhibition, % at 5 µM; hit rate 0.86% among 360,000;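 active = at least 50% inhibition at 5 µM, scaled per plate between neutral and stimulator controls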;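 note: PAF is a Pseudomonas aeruginosa culture filtrate used as stimulus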
TWEAK-Fn14 inh – blocks TWEAK-Fn14 interaction in a reporter cell assay; TWEAK-stimulated Fn14 reporter cells, luciferase luminescence, 8 h; inhibition, % at 10 µM; hit rate 2% among 360,000; AID 1159606; in the data active = inhibition above about 50%
Peg3 prom inh-1 – reduces Peg3 promoter-driven luciferase expression in HeLa; inhibition, % at 20 µM; hit rate 1.7% among 360,000; HeLa PEG-Prom luciferase reporter, luminescence, overnight;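 active = inhibition of at least 50% at 20 µM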
HIF-2a block – blocks HIF-2a reporter activity. 786-0 RCC cells HIF-2a reporter, luciferase luminescence, overnight. inhibition, % at 18.8 µM. hit rate 0.72% among 360,000. AID 624352;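 active = inhibition of the luminescence signal of 40% or more relative to plate controls, in a single-dose primary screen at 18.75 µM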
Peg3 prom inh-2 – confirmation of Peg3 promoter inhibitors; HeLa PEG-Prom luciferase reporter, luminescence, overnight; inhibition, % at 20 µM; shares compounds with Peg3 prom inh-1; AID 602417; hit rate 84% among 1,300;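 active = at 20 µM dose, 40% or more inhibition averaged across four replicates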
Hits are given with their value; 0 = inactive; - = no result shown. In the library only some 4% were active in any assay of this set; here they are far more common.

SMILES	TROY NFkB inh	KKLEB cytotox	CF NFkB block	TWEAK-Fn14 inh	Peg3 prom inh-1	HIF-2a block	Peg3 prom inh-2
COc1ccc(S(N)(=O)=O)cc1C(=O)OCC(=O)N1c2ccccc2NC(=O)C1(C)C	0	0	0	0	0	0	-
COc1cc(C)ccc1OCc1cc(C(=O)N2CCC(c3ccc(F)cc3)C2)no1 (stereo not given)	0	0	0	0	0	0	-
CCCS(=O)(=O)NC(=O)C1(C)CCCN(C(=O)c2ccc(C#N)cc2)C1 (stereo not given)	0	0	0	0	0	0	-
[O-]C(=C(C(=S)Nc1cccc2ccccc12)[n+]1ccccc1)c1ccc2c(c1)OCCO2	79	0	0	103	54	72	0
COc1ccc(C(NC(C)=O)c2ccc3cccnc3c2O)c(OC)c1 (stereo not given)	0	0	0	0	61.1	0	65.1
CCOC(=O)N=Nc1c(O)n(CC(=O)OC)c2ccccc12	0	0	0	0	0	0	-
CCN1CCc2nc3ccccc3c(C(=O)Nc3ccc(NC(C)=O)cc3)c2C1	0	0	0	0	0	0	-
COc1ccc(C[C@H]2CN3C(=NC[C@@H]3Cc3ccc(O)cc3)N2C[C@H](C)NC(=O)c2ccc(C)c(Br)c2)cc1	0	0	0	0	101.1	0	96.5
O=C(CC(=O)c1cc(Cl)ccc1O)c1ccccc1	0	0	0	0	0	0	-
Cc1cccc(N2CCN(C(=O)C3CCN(c4ncnc5c4nc4n5CCCCC4)CC3)CC2)c1C	65	0	0	80	52	0	58
Cc1ccc2nc(NCC(=O)O)nc(-c3ccccc3)c2c1	0	0	0	0	0	0	-
COc1ccc(-n2cc(CNC3CCN(C)CC3)c(-c3cccc(F)c3)n2)cc1	0	0	0	0	52	0	60
CN(Cc1ccccc1)C(=O)c1ccc(NC(=O)Cc2ccc(NC(=O)C3CCN(S(=O)(=O)c4cccc([N+](=O)[O-])c4)CC3)cc2)cc1	0	0	0	0	0	0	-
CC(C)(C)NC(=O)C(c1ccncc1)n1c(-c2ccc(C(F)(F)F)cc2)nc2ccccc21 (stereo not given)	-	-	-	-	-	0	-
COc1cc2cc3c(N)c(C(=O)NCc4ccco4)sc3nc2cc1OC	0	0	0	0	0	0	-
O=[N+]([O-])c1cc(-c2csc(NCCc3nc4cc(C(F)(F)F)ccc4n3CCCO)n2)ccc1Cl	0	0	0	0	54	0	0
O=C(Nc1ccc2oc(-c3ccccc3)nc2c1)C1CCCO1 (stereo not given)	0	0	0	0	0	0	-
Cc1cccc(N2CCN(C(=O)C3CCN(c4ncnc5c4nc4n5CCCCC4)CC3)CC2C)c1 (stereo not given)	52	0	0	51	55	0	43
O=C1OCCC1Sc1nc2ccccc2c(=O)n1Cc1ccccc1 (stereo not given)	0	0	0	0	0	0	-
CCOc1ccc(NC(=O)CCCNC(=O)Cn2cnc3sc(C)c(C)c3c2=O)cc1	0	0	0	0	0	0	-
COC(=O)c1ccccc1-c1ccc(/C=N/Nc2nc(N3CCCC3)nc(N3CCCC3)n2)o1	0	0	0	0	51.9	0	56.4
O=[N+]([O-])c1ccc(-c2cnc(SCc3ccccc3Cl)[nH]2)cc1	0	0	0	0	0	0	-
COc1cc(/C=C(\NC(=O)c2cc(OC)c(OC)c(OC)c2)C(=O)NC(C(=O)O)c2ccccc2)cc(OC)c1OC (stereo not given)	0	0	0	0	0	0	-
COc1cccc(-c2cnc3c(NC=O)cc(-c4cc(OC)c(OC)c(OC)c4)cn23)c1	0	0	0	0	0	0	-
COc1ccccc1NS(=O)(=O)c1ccc2ccccc2c1	0	0	0	0	0	0	-
SMILES	TROY NFkB inh	KKLEB cytotox	CF NFkB block	TWEAK-Fn14 inh	Peg3 prom inh-1	HIF-2a block	Peg3 prom inh-2
O=C(N/N=C/c1ccc[nH]1)c1ccccc1OCc1ccc(F)cc1	0	0	0	0	0	0	-
CCc1ccc(Oc2coc3cc(OCC(=O)Nc4cc(C)ccc4C)ccc3c2=O)cc1	0	0	0	0	54	0	43
O=C(O)c1cccc(-n2cccc2/C=C2/NC(=O)N(c3ccc(Cl)cc3)C2=O)c1	0	0	0	0	0	0	-
Cc1cc(C)c2c(N)c3cccc(C)c3nc2n1	0	0	0	0	107	0	99
Cc1nc2c(OCc3ccc(OC(F)F)cc3)cccn2c1N(C)C(=O)CCC1CCCC1	0	0	0	0	65	0	54
CC1(C)CC(NC(=O)c2sc3cc(Cl)ccc3c2Cl)CC(C)(C)N1	0	0	0	0	91	0	100
CC(=O)Nc1ccc(S(=O)(=O)N2CCc3cc4c(cc3C2)OCCCO4)cc1	0	0	0	0	0	0	-
C[C@H](CO)N1C[C@H](C)[C@@H](CN(C)C(=O)NC2CCCCC2)Oc2ccc(NC(=O)C3CCCCC3)cc2C1=O	0	0	0	0	0	0	-
Cc1cc(C=C2C(=O)c3ccccc3C2=O)c(C)n1-c1ccccc1	0	0	0	89.0	69.1	55.8	64.8
Cc1cc(Sc2ncnc(N)c2[N+](=O)[O-])ncn1	0	0	66.0	51.1	105.9	0	99.5
C/C(=N\NC(=O)c1nnn(-c2nonc2N)c1CN1CCc2ccccc21)c1ccccc1O	0	0	0	0	55	0	66
CCOc1cccc(-c2c(C(=O)N/N=C(\C)c3ccccn3)nnn2-c2nonc2N)c1	0	0	0	0	74	0	64
CCCCN1C(=O)C(CC(=O)NCc2cccc3ccccc23)CC(C(=O)N(C)C)=C1C (stereo not given)	0	0	0	0	0	0	-
CCS(=O)(=O)c1nnnn1-c1ccccc1S(C)(=O)=O	0	0	0	0	58	0	0
O=C1[C@H](Cc2ccccc2)NCCCC[C@@H](c2ccc(Cl)cc2)N1Cc1ccc(Cl)cc1	0	0	0	0	76	0	0
Cc1cc(=O)oc2cc(OCC(=O)c3ccccc3)ccc12	0	0	0	0	0	0	-
COc1ccc(C2c3sc(=O)[nH]c3SC3C(=O)N(c4ccccc4)C(=O)C32)cc1 (stereo not given)	0	0	0	0	0	0	-
COc1ccc(NS(=O)(=O)c2ccc3ccccc3c2)c2ncccc12	0	0	51.1	0	51.0	0	51.6
COc1cc(NC(=O)Nc2ccccc2OC)c(OC)cc1NC(=O)CN1CCCCC1	0	0	0	0	0	0	-
COc1ccc(C2/C(=C(/O)c3ccc(C)cc3)C(=O)C(=O)N2CCCN2CCOCC2)cc1 (stereo not given)	0	0	0	0	0	0	-
COc1ccc(C(=O)Nc2nnc(-c3ccco3)s2)cc1	0	0	0	84.7	63.2	0	0
OC[C@@H]1[C@@H](c2ccc(Cl)cc2)C(c2cccc(Cl)c2)=NN1c1ccccc1	0	0	0	62	54	0	65
CC(=O)c1ccc(Nc2cc(C)nc3ccc(C)cc23)cc1	0	0	0	0	82	0	87
CCCCCCSc1cc(-c2nc3ccc(C)cn3c2NCCCC)ccc1OC	0	0	0	0	79	0	93
COc1cc(NC(=O)c2ccc(-c3ccnn3C)c3ccoc23)cc(OC)c1OC	0	0	0	0	0	0	-
O=C(C1CCN(c2ncnc3c2nc2n3CCCCC2)CC1)N1CCN(c2ccccc2F)CC1	0	0	0	0	0	0	-
